PubChem BioAssay (NCI)
Compounds without any hit were thinned out: in the full panel of roughly 83,000, 20% have a hit.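 Growth was measured after 48 h exposure to one concentration of compound in 96-well plates. Values under 10 count as active.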 Unmarked numbers belong to inactive results. Active and inactive are the calls of the source.

The compounds below were run on NCI-H460 lung (assay: NCI-60 one-dose screen, 48 h (100 = growth as untreated, 0 = no growth, -100 = all killed)). Details: 10 µM unless noted.
Method: Growth inhibition of the NCI-H460 human Non-Small Cell Lung tumor cell line is measured as a screen for anti-cancer activity. Cells are grown in 96 well plates and exposed to the test compound for 48 hours. Compounds are tested at a single concentration, which is 10^-5 M for most compounds. The reported endpoint is percent growth (GI% or GIPRCNT), where numbers from 0 - 100% represent growth inhibition, and numbers from -100% - 0 represent cell death. For example, a value of 40 represents 60% growth inhibition. A value of 0 means no net growth occurred over the course of the experiment. A value of -40 indicates 40% of cells at the beginning of the experiment died by the end of the experiment. A value of -100 means all cells are dead at the end of the experiment.
NCI-60 Human Tumor Cell Lines Screen was performed using the standard one-dose NCI protocol, which is described in more detail at https://dtp.cancer.gov/discovery_development/nci-60/default.htm.
Compounds with GIPRCNT values below 10 were considered active. Activity score was based on GIPRCNT using the following formula: […]
Score is 0 for GIPRCNT values of 100 or above, 50 for GIPRCNT values of 0, and 100 for GIPRCNT values of -100.

Compound | growth
COc1cccc(-c2nn(-c3ccccc3)cc2-c2ccnc(NCCCO)c2)c1 | 18.4%
COc1cnc2c(c1)C(=O)c1c-2n(CCCNC(C)C)c(=O)c2cc([N+](=O)[O-])ccc12 | -74.1% (active)
Fc1ccc(Nc2nc(Nc3ccc(-c4nc5ccccc5[nH]4)cc3)nc(N3CCCC3)n2)cc1 | 70.4%
Nc1c2c(nc3ccc(Cl)cc13)CC(c1ccccc1)CC2=O (stereo not given) | 15.2%
Clc1cc(Cl)cc(Nc2ccc3c(OCCCN4CCOCC4)cccc3n2)c1 | 13.1%
CC(=O)OC[C@]12CC[C@@H](/C(C)=N/O)[C@@H]1[C@H]1CC[C@@H]3[C@@]4(C)CCCNC(C)(C)[C@@H]4CC[C@@]3(C)[C@]1(C)CC2 | 84.5%
Cc1ccc(Cc2cnc(NC(=O)/C=C/c3cccc(C)c3)s2)cc1 | 1.93% (active)
C(=C\c1c[nH]c2ccccc12)/c1ccc2ccccc2n1 | 79.7%
O=C(NC1=CC(=O)c2ccccc2C1=O)c1ccccc1 | 10.2%
O=C1/C(=C\c2ccco2)SC(=S)N1CCc1ccc(O)cc1 | 106%
c1ccc2[nH]c(-c3ccc(Nc4nc(N5CCCCC5)nc(N5CCOCC5)n4)cc3)nc2c1 | 0.809% (active)
CCOc1ccc(NC(=O)c2ccccc2-c2ccccc2C(=O)O)cc1 | 113%
COc1ccc2[nH]cc(-c3nc(-c4c[nH]c5ncccc45)cs3)c2c1 | 21.8%
CC(C)(C)CC(C)(C)c1ccc(OCCOCC[N+](C)(C)CC(=O)[O-])cc1 | 110%
COc1cc2c3c(c4c5ccccc5[nH]c4c2c(OC)c1OC)C(=O)N(O)C3=O | 26.9%
NC1=C(C/C(N)=N\O)C(c2ccccc2Cl)c2c(ccc3ccccc23)O1 (stereo not given) | 87.8%
COc1ccc2nc(-c3cc(-c4cc(OC)c(OC)c(OC)c4)n[nH]3)[nH]c2c1 | 25.2%
Cn1cnc2c1c(=O)n(CCC(=O)Nc1ccc(F)cc1)c(=O)n2C | 108%
CC1(C)CC[C@]2(CO)CC[C@]3(C)C(=CC[C@@H]4[C@@]5(C)CC[C@H](NCO)C(C)(C)[C@@H]5CC[C@]43C)[C@@H]2C1 | -70.5% (active)
CCCNc1nc(N(C)O)nc(N(C)O)n1 | 11.5%

Compound | growth
C[C@@H]1CCCCCCCCC[C@H](O)C(=O)C[C@@H](SC[C@@H](O)C(=O)O)C(=O)O1 | 108%
O=C(c1ccccc1)C(CN1CCOCC1)c1ccccc1 (stereo not given) | 79.4%
COc1ccc(/C=C/C(=O)NCC(C)O)cc1 (stereo not given) | 101%
COc1cc2ncnc(Nc3ccc(OCc4cccc(F)c4)c(Cl)c3)c2cc1NC(=O)C1CCCC1 | 88.7%
CC1(C)C(=O)/C(=C\c2cccnc2)C[C@]2(C)[C@H]3CC[C@@H]4[C@@H](C(=O)/C=C/c5ccncc5)CC[C@@]4(C)[C@]3(C)CC[C@@H]12 | 23.7%
O=c1c(CNc2ccc(S(=O)(=O)Nc3ncccn3)cc2)coc2ccccc12 | 105%
COc1cc(-c2cc3cc(O)ccc3oc2=O)cc(OC)c1OC | 107%
N=C(N)c1ccc(-c2ccc(-c3cc(F)cc(F)c3)o2)nc1 | 99.4%
Cc1cc2nc3c4cc([N+](=O)[O-])cc([N+](=O)[O-])c4n(CCN(C)C)c3nc2cc1C | 65.4%
Nc1c(Cl)cc(N=Nc2ccccc2)cc1Cl | 65.1%
C#CCn1c(C)cc(C)c(C#N)c1=O | 107%
CC(C)c1cc(C(=O)O)c(O)c(C(C)C)c1.CC(C)c1cc(C(=O)O)c(O)c(C(C)C)c1.[Mn] | 102%
CCC(c1ccc(OC)cc1)C(CC)c1ccc(O)c(CN2CCCCC2)c1 (stereo not given) | 77.1%
COC(=O)[C@@H]1[C@H]2C[C@H]3c4[nH]c5cc(OC)ccc5c4CCN3C[C@@H]2C[C@H](OC(=O)/C=C/c2ccnc(OC)c2)[C@H]1OC | 102%
CN1CCN(c2ccc3nc(-c4[nH]ncc4Nc4ncnc5c4OCCCN5)[nH]c3c2)CC1 | -69.8% (active)
CC(=O)NC1=C(C#N)C(c2ccccc2Cl)c2c(ccc3ccccc23)O1 (stereo not given) | 39.1%
Cc1ccc2c(c1)c(-c1nc(-c3c[nH]c4ncccc34)cs1)cn2C | 56.8%
COc1cc2nc(Cl)nc(Nc3cccc(C(=O)/C=C/c4ccccc4)c3)c2cc1OC | 89%
O=C1c2cccc3cccc(c23)C(=O)N1CC#Cc1ccc2c3c(cccc13)C(=O)N(CCO)C2=O | 95.8%
COc1cc(/C=C/c2cc(/C=C/c3ccc(O)c(OC)c3)n(-c3ccccc3)c(=O)n2)ccc1O | 91%
